Compound activity (PubChem BioAssay)
Only some compounds are listed: those with a hit (about 19% of all), similar ones and a draw of the others.
IL-1B inflam inh: inflammasome signaling inhibition, IL-1 beta readout; THP-1 LPS/ATP IL-1B secretion, AlphaLISA, 16 h; active compounds read low; activity change, % at 57.5 µM; 360,000 tested, 4.7% active; in the data active = activity change below about -50%; inconclusive = mostly about -30% to -49%
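Secreted IL-1B measured by AlphaLISA bead assay after 16 h compound exposure of THP-1 cells; compounds (final up to 57.5 uM) added 1 h before LPS (250 ng/mL) and ATP (1.25 mM) stimulation; lower signal means less secretion.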
HT1080 IDH1KD tx: HT-1080 IDH1 knockdown cell toxicity (counter line); HT-1080 IDH1 knockdown viability, ATP luminescence, 48 h; Potency, µM (titrated, usually from 46.1 µM), for inactives: at the top dose activity, negative = toxicity, most hits filed as cytotoxic; 360,000 tested, 2% active; AID 686971;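 note: potency is the fitted concentration of half-maximal effect; 0% = DMSO wells and -100% = cell-free medium wells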
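Viability of IDH1-knockdown HT-1080 fibrosarcoma cells was assessed by CellTiter-Glo after 48 h at 37 °C with titrated compound; concentration-effect curves were classified by fit quality and response size.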
HT1080-NT tox: kills 2HG-producing HT-1080-NT fibrosarcoma cells. HT-1080-NT fibrosarcoma viability, CellTiter-Glo ATP luminescence, 48 h. Potency, µM (highest dose often 46.1 µM), without a hit: at the top dose activity, negative = less viability, hits mostly cytotoxic. 360,000 tested, 1.6% active. AID 686970;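 note: NT is the 2HG producing partner of a matched IDH1 knockdown line; potency is the fitted concentration of half-maximal effect; 0% = DMSO-treated cells and -100% = media-only wells without cells; nearly all actives have a fitted effect of over 55% in size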
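Viability of the 2HG-overproducing fibrosarcoma line after 48 hours of compound exposure at 37 degrees C was determined by luminescence with CellTiter-Glo, and concentration-effect curves were then fitted and categorized.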
DT40 TDP1 no CPT: qHTS for Inhibitors of human tyrosyl-DNA phosphodiesterase 1 (TDP1): qHTS in cells in absence of CPT; DT40 Tdp1-/- hTDP1 cells, no CPT, ATP luminescence, 48 h; Potency, µM (titrated, usually from 46.2 µM), for inactives: top-dose activity change, negative = growth inhibition, most hits filed as inhibitors; 420,000 tested, 15% active; AID 686978, 2013; note: potency is the fitted concentration of half-maximal effect; nearly all actives have a fitted effect of over 55% in size
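Seeded 400 DT40-hTDP1 cells/well (vehicle DMSO, no 20 nM CPT); pinned compounds; ≥48 hr at 37 °C; CellTiter-Glo luminescence as viability measure.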
DT40 TDP1 CPT: growth inhibition of DT40 Tdp1-/-;hTDP1 cells with camptothecin (screen for TDP1 inhibitors) | chicken DT40 Tdp1-/-;hTDP1 cells + 20 nM CPT, ATP luminescence, 48 h | Potency, µM (titrated, usually from 46.2 µM), inactives show at the highest dose activity change, negative = growth inhibition, hits mostly inhibitors | 420,000 tested, 12% active | AID 686979; note: potency is the fitted concentration of half-maximal effect; nearly all actives have a fitted effect of over 55% in size
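Chicken DT40 Tdp1-/- cells complemented with human TDP1, 400 cells/well, exposed to compounds plus 20 nM camptothecin for at least 48 h at 37 C; viability read as ATP content by CellTiter-Glo luminescence.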
* marks the source's active call; other numbers are inactive results; [ ] = dose if it differs, or a comment. Unless noted, calls come from the whole dose curve; as a rule, active = well fitted curve in the direction sought with a large enough effect; inconclusive = small, poorly fitted or top-dose-only effect, or another doubt; inactive = no such curve, though single readings can be large; an effect the other way counts as inactive or inconclusive. Unless noted, % is set by controls: 0 for no effect and ±100 for the full control effect.

For CC(C)c1ccc(CNC(=O)C(=O)NCCCn2ccnc2)cc1 the results were IL-1B inflam inh 6.2, HT1080 IDH1KD tx 2.6%, HT1080-NT tox -16.3%, DT40 TDP1 no CPT 1.0% and DT40 TDP1 CPT 2.6%.
Screening COc1ccc(CCNc2cc(-c3ccccc3)nc3ncnn23)cc1 returned IL-1B inflam inh -0.3, HT1080 IDH1KD tx -13.2%, HT1080-NT tox 0.0%, DT40 TDP1 no CPT inconclusive and DT40 TDP1 CPT 23.1µM*.
Screening O=C(NCCCCCCNC(=O)c1ccncc1)c1ccncc1 returned IL-1B inflam inh -3.2, HT1080 IDH1KD tx 0.2%, HT1080-NT tox 3.9%, DT40 TDP1 no CPT -23.9% and DT40 TDP1 CPT -18.0%.
`NS(=O)(=O)c1ccc(-c2ccc(/C=N/NC(=O)c3ccc([N+](=O)[O-])cc3)o2)cc1` gave IL-1B inflam inh -3.6, HT1080 IDH1KD tx -2.0%, HT1080-NT tox -0.4%, DT40 TDP1 no CPT 7.7% and DT40 TDP1 CPT -13.5%.
Screening CCOCCCNCc1ccc(OC)cc1 returned IL-1B inflam inh -15.6, HT1080 IDH1KD tx 20.8%, HT1080-NT tox 7.8%, DT40 TDP1 no CPT -9.0% and DT40 TDP1 CPT -26.8%.
Screening CCCC(=O)N(Cc1cc2cc(OC)ccc2[nH]c1=O)c1ccccc1OC returned IL-1B inflam inh -13.9, HT1080 IDH1KD tx 4.0%, HT1080-NT tox -0.6%, DT40 TDP1 no CPT inconclusive and DT40 TDP1 CPT 14.6µM*.
OC(c1ccccc1)(c1nc(-c2ccc(Cl)cc2)cs1)C(F)(F)F (configuration not stated) was read as IL-1B inflam inh 0.7, HT1080 IDH1KD tx inconclusive, HT1080-NT tox 16.4µM*, DT40 TDP1 no CPT inconclusive and DT40 TDP1 CPT inconclusive.
For O=C(O)CCc1ccc(-c2cccs2)n1CC(=O)Nc1ccccc1C(F)(F)F the results were IL-1B inflam inh 0.0, HT1080 IDH1KD tx 0.5%, HT1080-NT tox 11.9%, DT40 TDP1 no CPT -3.4% and DT40 TDP1 CPT -1.7%.
`Cc1ccc(C)c2[nH]c(=O)c(CN(Cc3ccc4c(c3)OCO4)Cc3nnnn3Cc3ccco3)cc12` gave IL-1B inflam inh -60.2*, HT1080 IDH1KD tx -28.7%, HT1080-NT tox inconclusive, DT40 TDP1 no CPT inconclusive and DT40 TDP1 CPT inconclusive.
`COc1ccc(S(=O)(=O)N2CCOCC2)cc1NC(=O)Cc1ccc(F)cc1` gave IL-1B inflam inh 11.5, HT1080 IDH1KD tx 6.4%, HT1080-NT tox 4.0%, DT40 TDP1 no CPT -5.0% and DT40 TDP1 CPT -17.9%.
Cn1cnnc1Sc1cc(N2CCN(S(=O)(=O)c3ccc4ccccc4c3)CC2)ccc1[N+](=O)[O-] was read as IL-1B inflam inh -29.3, HT1080 IDH1KD tx -4.5%, HT1080-NT tox -6.7%, DT40 TDP1 no CPT inconclusive and DT40 TDP1 CPT inconclusive.
COc1ccc(OC)c(S(=O)(=O)Nc2cccc3c(O)cccc23)c1 was read as IL-1B inflam inh 5.2, HT1080 IDH1KD tx -13.2%, HT1080-NT tox -2.1%, DT40 TDP1 no CPT inconclusive and DT40 TDP1 CPT 20.6µM*.
For CN(C)c1ccc(/C=C/c2nc(-c3ccccc3O)n(-c3ccccc3)n2)cc1 the results were DT40 TDP1 no CPT inconclusive and DT40 TDP1 CPT 16.4µM*.
Screening CCN(Cc1cc2cccc(C)c2[nH]c1=O)C(=O)c1ccccc1OC returned IL-1B inflam inh -2.8, HT1080 IDH1KD tx -1.9%, HT1080-NT tox -3.2%, DT40 TDP1 no CPT 23.1µM* and DT40 TDP1 CPT inconclusive.
`Cc1ccc(C)c(COC(=O)c2cc([N+](=O)[O-])ccc2N2CCOCC2)c1` gave IL-1B inflam inh 30.8, HT1080 IDH1KD tx inconclusive, HT1080-NT tox inconclusive, DT40 TDP1 no CPT inconclusive and DT40 TDP1 CPT inconclusive.
For CCC1(C)Cc2c(sc3nnn(Cc4ccccc4Cl)c(=O)c23)CO1 (configuration not stated) the results were IL-1B inflam inh -19.7, HT1080 IDH1KD tx -2.6%, HT1080-NT tox 11.0%, DT40 TDP1 no CPT 16.4µM* and DT40 TDP1 CPT inconclusive.
Screening CC(C)(C)c1nnc2sc(SCC(=O)c3cccs3)nn2c1=O returned IL-1B inflam inh -19.4, HT1080 IDH1KD tx -22.2%, HT1080-NT tox -19.6%, DT40 TDP1 no CPT 25.9µM* and DT40 TDP1 CPT inconclusive.
Screening CCc1ccc(CNC(=O)c2c(C)oc3ncn(CC(C)C)c(=O)c23)cc1 returned DT40 TDP1 no CPT 16.4µM* and DT40 TDP1 CPT inconclusive.
`O=C(CNC(=O)c1ccccc1)N/N=C/C=C/c1ccccc1` gave IL-1B inflam inh -17.1, HT1080 IDH1KD tx 7.9%, HT1080-NT tox 6.4%, DT40 TDP1 no CPT -4.7% and DT40 TDP1 CPT -11.2%.
Screening Cc1cccc(S(=O)(=O)c2cn(Cc3ccccc3)c3cc(N4CCCC(C)C4)c(F)cc3c2=O)c1 (configuration not stated) returned DT40 TDP1 no CPT inconclusive and DT40 TDP1 CPT -35.9%.
Screening Cn1c(NC(=O)c2ccccc2)c(-c2ccccn2)c(=O)c2ccccc21 returned IL-1B inflam inh 2.4, HT1080 IDH1KD tx 17.6%, HT1080-NT tox 5.5%, DT40 TDP1 no CPT -3.8% and DT40 TDP1 CPT -21.1%.
For CCOc1ccc(NC(=S)N(Cc2ccc(N(C)C)cc2)Cc2ccco2)cc1 the results were IL-1B inflam inh -19.1, HT1080 IDH1KD tx 4.6%, HT1080-NT tox 6.0%, DT40 TDP1 no CPT 16.4µM* and DT40 TDP1 CPT inconclusive.
COCCNc1nc(SC)nc2sc3c(c12)CCN(C)C3 was read as IL-1B inflam inh 0.0, HT1080 IDH1KD tx -14.3%, HT1080-NT tox -9.9%, DT40 TDP1 no CPT -3.4% and DT40 TDP1 CPT -11.3%.
CC1Cc2ccccc2N1C(=O)c1cc2c(=O)n3ccccc3nc2n1C (configuration not stated) was read as IL-1B inflam inh -29.9, HT1080 IDH1KD tx 10.8%, HT1080-NT tox -18.3%, DT40 TDP1 no CPT inconclusive and DT40 TDP1 CPT 11.6µM*.
`Cc1nc(C)c(C(=O)N2CCc3c(cnc(C)c3CNC(=O)c3cncs3)C2)s1` gave DT40 TDP1 no CPT -8.9% and DT40 TDP1 CPT 16.1%[9.04 µM].
For COc1ccc(NC(=O)N2c3ccc(OC)cc3C(C)=CC2(C)C)cc1 the results were IL-1B inflam inh -1.2, HT1080 IDH1KD tx -4.2%, HT1080-NT tox -2.9%, DT40 TDP1 no CPT -19.1% and DT40 TDP1 CPT inconclusive.
`O=C1NC(c2cccc(Cl)c2)Oc2ccccc21` (configuration not stated) gave IL-1B inflam inh -7.8, HT1080 IDH1KD tx 17.8%, HT1080-NT tox 9.6%, DT40 TDP1 no CPT 3.7% and DT40 TDP1 CPT 0.8%.
For COc1ccc(-c2cc(C(=O)NCCN3CCOCC3)c3ccccc3n2)cc1OC the results were IL-1B inflam inh 0.0, HT1080 IDH1KD tx 11.6%, HT1080-NT tox -4.0%, DT40 TDP1 no CPT inconclusive and DT40 TDP1 CPT 7.6%.
Fc1cccc(CN2CCCCCCC2)c1 was read as IL-1B inflam inh 4.4, HT1080 IDH1KD tx inconclusive, HT1080-NT tox -0.1%, DT40 TDP1 no CPT 15.6% and DT40 TDP1 CPT 2.5%.
`O=C(CN1CCN(Cc2ccccc2)CC1)Nc1ccc(Br)cc1` gave IL-1B inflam inh -8.4, HT1080 IDH1KD tx -3.1%, HT1080-NT tox 9.1%, DT40 TDP1 no CPT 20.6µM* and DT40 TDP1 CPT inconclusive.
